In the library only some 2.9% were active in any assay of this set; here they are far more common.
PGE2 EP2 inh = EP2 receptor (human) inhibition; inhibition, % at 25 µM; C6 glioma cells expressing human EP2, cAMP TR-FRET; cells stimulated with saturating PGE2; P43116; 0.52% of 260,000 active;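 active means percent inhibition above 40 after rounding to a whole number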;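 further: rat C6 glioma host cells with rolipram phosphodiesterase inhibitor present; the protocol text gives 20 µM as final concentration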
Target sequence (P43116 whole entry, looked up): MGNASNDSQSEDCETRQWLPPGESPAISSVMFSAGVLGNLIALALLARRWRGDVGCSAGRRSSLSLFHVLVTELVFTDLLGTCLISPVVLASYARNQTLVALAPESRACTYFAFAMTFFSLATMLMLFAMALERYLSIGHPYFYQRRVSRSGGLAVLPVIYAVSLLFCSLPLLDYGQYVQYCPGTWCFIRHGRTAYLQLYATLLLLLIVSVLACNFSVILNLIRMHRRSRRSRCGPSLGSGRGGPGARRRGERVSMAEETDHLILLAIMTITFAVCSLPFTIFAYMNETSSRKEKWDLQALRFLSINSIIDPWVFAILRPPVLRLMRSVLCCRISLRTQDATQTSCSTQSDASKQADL
RAM inhibit = yeast RAM network inhibition. S. cerevisiae dse1pr::URA3 reporter, 5-FOA growth OD615, 2 d; analog-sensitive cbk1-as2 kinase mutant strain. inhibition, % at 50 µM. 1.8% of 190,000 active. AID 868;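 active means inhibition above a set limit, 3 SD over mean compound inhibition, cut at about 8.4% in these data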;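 further: 0% = DMSO-only wells with no growth and 100% = 10 µM 1-NA-PP1 full growth; inhibition rescues growth on 5-FOA so higher OD means more RAM inhibition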
Rev-erbA mod = Rev-erb alpha (human) modulation; Rev-erbα–FITC-DNA binding, fluorescence polarization, 90 min; activity, % at 10 µM; 0.79% of 370,000 active; AID 1259318;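 active means activity above about 14%, limit read from the data; passing the limit was not always enough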;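 further: 0% = DMSO wells with 35 nM protein and 100% = DMSO wells with 750 nM protein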
PG9 Ab binder = binds the HIV-1 gp120 antibody PG9. TR-FRET gp120-PG9 antibody binding. inhibition, % at 6.7 µM. 0.43% of 360,000 active. AID 624416; in the data active means inhibition above about 8.5%
SKN-1 block = inhibitors of C. elegans SKN-1; C. elegans VP596 Pgst-4::GFP/RFP ratio, acrylamide-induced, 24 h; inhibition, % at 21.8 µM; 0.49% of 360,000 active; AID 624304;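 active means interference check ratio from 0.5 to 1.5 plus GFP to RFP signal ratio inhibition reaching or exceeding a fixed threshold, cut at about 30% in these data, passing the limit was not always enough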
EP2 mod = EP2 receptor (human) modulation. P43116. EP2-expressing cells, cAMP HTRF FRET, PGE2 co-stimulation. induction, % at 25 µM. 0.83% of 260,000 active. AID 940;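 active means compounds whose cAMP rise, as percent of the full-agonist control response, exceeds 60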;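 further: rat C6 glioma line stably carrying human EP2 under a CMV promoter; the protocol text gives 20 µM as final concentration; 100% = response of wells given 1 µM PGE2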
Rev-erbA confirm = Rev-erb alpha (human) modulation, hit confirmation | Rev-erb alpha FITC-DNA binding, fluorescence polarization, 90 min | 61% of 3,000 active | shares compounds with Rev-erbA mod | AID 1259319 | activation, % at 25 µM;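 active means activation at or above a set limit, or at least 3 SD above the negative control mean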;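 further: 0% = 35 nM protein with DMSO and 100% = 750 nM protein high control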
RORg counter = affects RORgamma DNA binding in a Rev-erb alpha counter-screen; 8% of 910 active; shares compounds with Rev-erbA mod; AID 1259320; purified RORgamma protein-FITC-DNA binding, fluorescence polarization; IC50, µM;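 active means Compounds whose fitted half-maximal concentration for disrupting protein-DNA binding is below 10 micromolar; the record names Rev-erb in its text, so the target is in doubt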
Numbers without * were called inactive; i = inactive; x = no result given.

SMILES	PGE2 EP2 inh	RAM inhibit	Rev-erbA mod	PG9 Ab binder	SKN-1 block	EP2 mod	Rev-erbA confirm	others
O=C(c1nccs1)C1CCN(C(=O)Cc2ccccc2F)CC1	x	x	x	x	x	-45	x
O=C(NC1CCN(Cc2ccccc2)CC1)c1cc(-c2ccccn2)nc2ccccc12	16	1	-2	-2	29	8	x
COc1ccc(C(=O)CSc2cc(C)nc(SCC(=O)c3ccc(C)cc3)n2)cc1	9	7	27*	-1	0	12	10
CC1CCN(c2nc(-c3ccccc3)cc(C(F)(F)F)n2)CC1	9	7	2	1	4	34	x
CCOc1ccc(-c2nnc(-c3cccs3)o2)cc1OCC	4	3	-3	1	15	45	x
CCc1ccc2nc(NC(=O)C3CCN(c4ncnc5sc(C)c(C)c45)CC3)sc2c1	x	x	21*	-1	-2	x	19*
CC[N+]1(CC)Cc2c(c(-c3ccccc3)c3ccccc3c2Cl)C1	9	x	x	x	x	8	x
COC(=O)c1ccc(Cn2ccc3ccc(-c4ccc5ccn(C(=O)c6ccc(C)cc6)c5c4)cc32)cc1	x	x	50*	x	x	x	62*	RORg counter=1.4*
Cc1ccc(OCCN2CCN(CC(O)Cn3c4ccccc4c4ccccc43)CC2)cc1 (stereo not drawn)	9	0	0	-2	x	-15	x
O=C(/C=C/c1cccc(Cl)c1)Nc1ncccn1	2	-2	3	-1	4	3	x
CCC(=O)N1CCN(c2cc(Cl)c(C#N)cc2F)CC1	17	x	x	x	x	-8	x
Cc1ccc2nc(-c3ccc(NC(=O)CCS(=O)(=O)c4ccccc4)cc3)sc2c1	10	6	19*	0	-4	-1	23*
O=C(c1ccc(Cn2c(=S)[nH]c3ccc(N4CCOCC4)cc3c2=O)cc1)N1CCN(c2ccc(F)cc2)CC1	7	4	5	1	-3	-5	x
CCN(CC)C(=O)c1ccc(/C=C/c2c[nH]c3ccccc23)[n+](C)c1	13	-1	45*	-12	-5	-9	50*	RORg counter=>40
CCSc1nc2ccc(C)cc2cc1C#N	11	1	30*	-1	7	25	12
COc1cccc(C(=O)n2ccc3ccc(-c4ccc5ccn(Cc6ccc(C#N)cc6)c5c4)cc32)c1	x	x	48*	x	x	x	9
Cc1ccc(OCC(=O)Oc2ccc(C(C)C)cc2)cc1	x	x	2	-4	3	x	x
NC(=O)c1cc2ccccc2o/c1=N\NC(=O)c1ccccc1O	x	x	21*	-6	-9	x	-11
COc1ccc(S(=O)(=O)n2cnc3ccccc32)c(C)c1C	5	x	x	x	x	-58	x
CCCCCCSc1ccc(-c2nc3ccc(Cl)cn3c2NC2CCCCC2)cc1	x	x	23*	1	19	x	22*
CC(C)n1cc(/C=C\c2nc(O)c([N+](=O)[O-])c(=O)[nH]2)c2ccccc21	9	x	x	x	x	20	x
Cc1ccc(OCC(=O)O)c(-n2nc3ccccc3n2)c1	6	0	-1	0	3	6	x
COC(=O)Cn1c(=NC(=O)CCS(=O)(=O)c2ccccc2)sc2c(OC)ccc(OC)c21	x	x	82*	-1	11	x	39*	RORg counter=>40
O=C(CSc1ncnc2c1cnn2-c1ccccc1)Nc1ccc2c(c1)OCCO2	8	x	x	x	x	-35	x
O=C1/C(=C/c2ccc(O)c([N+](=O)[O-])c2)SC(=S)N1Cc1ccccc1	4	5	30*	-3	3	28	11
SMILES	PGE2 EP2 inh	RAM inhibit	Rev-erbA mod	PG9 Ab binder	SKN-1 block	EP2 mod	Rev-erbA confirm	others
CCOc1cccc(-c2nnc3sc(-c4cccs4)nn23)c1	6	4	29*	1	6	2	20*
c1cc[n+](CC2OCc3ccccc3CO2)cc1	10	x	x	x	x	9	x
Nc1ccc2cc3ccc(N)cc3nc2c1	x	x	28*	x	x	x	27*	RORg counter=>40
CC(/C=C/c1ccccc1F)=N\NC(=O)c1cccc(F)c1	16	1	17*	-1	1	-36	1
COC(=O)CN1C(=O)C(O)=C(C(C)=O)C1c1ccc(O)cc1 (stereo not drawn)	12	x	x	x	x	-30	x
Cc1cc2cc(C(c3nnnn3C3CCCC3)N3CCc4ccccc43)c(=O)[nH]c2cc1C (stereo not drawn)	11	x	x	x	x	5	x
Cc1ccc(NC(=S)NC(=O)c2ccccc2)cc1NC(=S)NC(=O)c1ccccc1	38	x	21*	6	16	-36	1
O=C1CNCCN1C1CCCC1	15	x	x	x	x	2	x
CC(=O)Nc1ccc(S(=O)(=O)N2C(=O)c3cccc4cccc2c34)cc1	8	x	33*	-2	x	1	3
COc1ccc(-c2cc(-c3cccnc3)c(C#N)c(N)n2)cc1	21	x	40*	1	-4	7	36*	RORg counter=>40
COc1cc(-c2cc(-c3ccc(N)cc3)[nH]c(=O)c2C#N)cc(OC)c1OC	x	x	25*	-1	-22	x	15
CCOC(=O)C(=CNc1nc2ccc(C(=O)OCC)cc2s1)C(=O)OCC	8	x	35*	1	3	30	19*
CCC(=O)N1CCC1(C)C(=O)Nc1cnc2ccccc2c1 (stereo not drawn)	x	x	17*	0	6	x	-2
CC(/C=N/NC(=O)NC1CCCCC1)=C\c1ccccc1	4	3	6	-2	16	-14	x
O=c1c2ccccc2n2c(-c3ccc(F)cc3)nnc2n1Cc1ccccc1	10	5	24*	-1	6	-7	35*	RORg counter=>40
COc1ccc(/C=C/c2cc(O)cc(OC3OC(CO)C(O)C(O)C3O)c2)cc1 (stereo not drawn)	x	x	0	-1	7	x	x
Cn1ccnc1C1(O)CC2CCC(C1)N2C(=O)C1CCCO1 (stereo not drawn)	x	x	x	x	x	-61	x
O=C(Nc1cccc2ccccc12)N1CCN(c2ccc(F)cc2)CC1	10	4	26*	3	-13	-4	3
CCOC(=O)c1sc2nc(SCC(=O)NCc3ccco3)n(Cc3ccccc3)c(=O)c2c1C	8	2	-1	1	-5	-7	x
Cc1cccc(C(=O)Nc2ccc(N3CCN(c4ccc(C(F)(F)F)cn4)CC3)nc2)c1	14	x	65*	0	-6	5	-4
CC1=NCCN1S(=O)(=O)c1c(C(C)C)cc(C(C)C)cc1C(C)C	7	-1	45*	1	1	59	44*	RORg counter=>40
Cc1cc2cc3c(nc2cc1C)OCC(=O)N(Cc1cccnc1)C3	14	x	x	x	x	-12	x
O=C(O)c1cccc(COc2ccc3c(c2)CCC3)c1	10	x	2	1	-10	-7	x
O=C(NC1CCCCCC1)C1CCN(S(=O)(=O)c2cccc3cccnc23)CC1	9	3	1	0	-4	-6	x
O=C(CCCOc1ccccc1)N1CCN(c2ccc(F)cc2)CC1	11	2	1	-1	7	-19	x
COc1cc2c3nnc(-c4ccccc4)c-3cn(Cc3ccccc3F)c2cc1OC	15	4	14	-1	x	36	x

From PubChem BioAssay
